What all share (assay): DAPPL (digital affinity profiling via proximity ligation, sequencing); 10 mM Tris-HCl pH 7.5, 50 mM NaCl, 1 mM DTT, 4% glycerol, room temperature, 30 min; GST-TFs on glutathione beads, 16-mer random dsDNA library, 0.1% formaldehyde crosslink after washing; high values mean tight binding
What all share (conditions): protein: recombinant; tags: N-terminal GST; dsDNA, one strand shown

One test concerns the target T1, FLI1 (Homo sapiens, UniProt Q01543 1-452).
T1 sequence: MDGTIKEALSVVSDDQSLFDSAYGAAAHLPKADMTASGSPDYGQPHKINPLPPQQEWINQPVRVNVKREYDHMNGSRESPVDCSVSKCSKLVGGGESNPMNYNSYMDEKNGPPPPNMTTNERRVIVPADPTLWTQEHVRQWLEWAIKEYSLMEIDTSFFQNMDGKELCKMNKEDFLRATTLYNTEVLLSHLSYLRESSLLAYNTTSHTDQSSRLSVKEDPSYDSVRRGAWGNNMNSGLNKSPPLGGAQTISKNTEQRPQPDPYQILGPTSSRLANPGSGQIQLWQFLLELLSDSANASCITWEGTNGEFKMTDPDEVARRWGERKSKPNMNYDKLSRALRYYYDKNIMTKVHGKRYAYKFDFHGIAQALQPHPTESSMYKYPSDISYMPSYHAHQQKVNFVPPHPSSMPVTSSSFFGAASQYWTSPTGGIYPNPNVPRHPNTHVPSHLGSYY
A digest of the protocol:
(§1)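 Binding signal is each hexamer's read frequency for a factor divided by its frequency in the tag-only sample. The factors were GST-fused human transcription factors from yeast, captured on glutathione beads, DNA-barcoded and pooled with that sample. Pools were incubated with 200 nmole of a random double-stranded 16-mer DNA library in Tris/NaCl/DTT/glycerol buffer at room temperature for 30 min, then washed, crosslinked with 0.1% formaldehyde, proximity-ligated with BsaI/T4 ligase (1 h, 37 °C), PCR-amplified and sequenced on an Illumina NextSeq500.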

The next test addresses T2, ELK1 (Homo sapiens, UniProt P19419 1-428).
T2 sequence: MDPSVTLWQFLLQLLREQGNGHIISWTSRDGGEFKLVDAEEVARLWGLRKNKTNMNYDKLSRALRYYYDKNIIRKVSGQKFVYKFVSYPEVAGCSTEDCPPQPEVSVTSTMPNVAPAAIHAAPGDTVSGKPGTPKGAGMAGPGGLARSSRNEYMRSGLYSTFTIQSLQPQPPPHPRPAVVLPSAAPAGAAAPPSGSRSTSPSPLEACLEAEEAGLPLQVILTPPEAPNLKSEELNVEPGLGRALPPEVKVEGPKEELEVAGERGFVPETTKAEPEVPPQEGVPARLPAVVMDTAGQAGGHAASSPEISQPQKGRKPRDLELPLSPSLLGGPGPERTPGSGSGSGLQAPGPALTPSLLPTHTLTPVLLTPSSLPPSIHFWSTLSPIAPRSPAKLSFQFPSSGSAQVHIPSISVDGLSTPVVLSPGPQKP
The procedure, abridged: as §1

For a further test, the target named is T3, GABPA (Homo sapiens, UniProt Q06546 1-454).
T3 sequence: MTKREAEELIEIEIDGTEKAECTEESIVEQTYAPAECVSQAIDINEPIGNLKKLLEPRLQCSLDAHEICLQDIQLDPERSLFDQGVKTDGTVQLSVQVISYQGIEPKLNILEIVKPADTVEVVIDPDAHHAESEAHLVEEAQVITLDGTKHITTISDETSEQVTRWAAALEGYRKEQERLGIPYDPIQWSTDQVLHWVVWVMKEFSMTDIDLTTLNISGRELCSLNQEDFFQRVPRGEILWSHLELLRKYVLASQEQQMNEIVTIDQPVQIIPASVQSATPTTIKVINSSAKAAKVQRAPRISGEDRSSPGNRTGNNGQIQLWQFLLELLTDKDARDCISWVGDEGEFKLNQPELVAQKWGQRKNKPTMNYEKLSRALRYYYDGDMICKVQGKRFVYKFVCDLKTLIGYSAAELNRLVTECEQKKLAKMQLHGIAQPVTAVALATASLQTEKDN
The procedure, abridged:
as §1

The target of the next test is T4, ERG (Homo sapiens, UniProt P11308 1-479).
T4 sequence: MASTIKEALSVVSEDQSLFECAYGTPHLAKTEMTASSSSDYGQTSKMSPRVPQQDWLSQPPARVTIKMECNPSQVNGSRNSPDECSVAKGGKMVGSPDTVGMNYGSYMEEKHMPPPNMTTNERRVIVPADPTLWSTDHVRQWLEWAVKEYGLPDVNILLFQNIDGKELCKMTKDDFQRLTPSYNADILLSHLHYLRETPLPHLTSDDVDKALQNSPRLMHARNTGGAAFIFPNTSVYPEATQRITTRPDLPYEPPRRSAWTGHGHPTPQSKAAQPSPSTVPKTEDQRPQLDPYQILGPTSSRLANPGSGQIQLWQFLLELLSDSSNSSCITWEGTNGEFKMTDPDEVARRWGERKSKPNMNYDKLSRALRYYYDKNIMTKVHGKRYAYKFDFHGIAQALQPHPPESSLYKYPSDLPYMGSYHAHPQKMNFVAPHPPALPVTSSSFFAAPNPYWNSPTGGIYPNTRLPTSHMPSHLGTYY
The procedure, abridged: as §1

The target in the next test is ELF1 (Homo sapiens, UniProt P32519 1-619). A digest of the protocol: as §1
ELF1, sequence (P32519 whole entry): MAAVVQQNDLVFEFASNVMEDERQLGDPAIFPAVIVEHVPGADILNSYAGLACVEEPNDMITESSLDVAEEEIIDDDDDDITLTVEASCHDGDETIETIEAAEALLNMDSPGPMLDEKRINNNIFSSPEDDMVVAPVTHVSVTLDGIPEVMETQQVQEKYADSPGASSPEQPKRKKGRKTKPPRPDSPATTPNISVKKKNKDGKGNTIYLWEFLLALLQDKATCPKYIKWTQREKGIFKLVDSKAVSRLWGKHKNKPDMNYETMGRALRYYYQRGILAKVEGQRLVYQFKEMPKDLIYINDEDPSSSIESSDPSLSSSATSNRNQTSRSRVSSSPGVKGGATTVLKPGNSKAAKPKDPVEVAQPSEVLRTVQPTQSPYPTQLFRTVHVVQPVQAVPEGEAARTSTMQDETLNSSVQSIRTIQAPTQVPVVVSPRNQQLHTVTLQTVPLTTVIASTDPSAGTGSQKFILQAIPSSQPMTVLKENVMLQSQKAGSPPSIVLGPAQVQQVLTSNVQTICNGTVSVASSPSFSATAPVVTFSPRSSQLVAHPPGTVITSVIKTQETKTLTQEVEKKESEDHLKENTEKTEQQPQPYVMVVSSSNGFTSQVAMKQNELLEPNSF
A further test has as its target T5, EHF (Homo sapiens, UniProt Q9NZC4 1-300).
T5 sequence: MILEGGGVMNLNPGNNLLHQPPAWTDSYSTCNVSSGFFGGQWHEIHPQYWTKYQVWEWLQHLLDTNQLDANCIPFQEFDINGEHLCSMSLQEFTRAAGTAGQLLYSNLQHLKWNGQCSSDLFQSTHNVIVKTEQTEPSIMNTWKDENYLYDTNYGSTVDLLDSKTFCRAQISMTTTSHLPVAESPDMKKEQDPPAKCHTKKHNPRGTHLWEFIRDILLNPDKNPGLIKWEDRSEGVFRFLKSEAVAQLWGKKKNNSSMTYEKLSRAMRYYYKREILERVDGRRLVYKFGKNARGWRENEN
A digest of the protocol:
as §1

A further test has as its target SPI1 (Homo sapiens, UniProt P17947 1-270). The procedure, abridged:
as §1

Another test addresses SPIB (Homo sapiens, UniProt Q01892 1-262). The procedure, abridged:
as §1

The target of another test is T6, ELK3 (Homo sapiens, UniProt P41970 1-407).
T6 sequence: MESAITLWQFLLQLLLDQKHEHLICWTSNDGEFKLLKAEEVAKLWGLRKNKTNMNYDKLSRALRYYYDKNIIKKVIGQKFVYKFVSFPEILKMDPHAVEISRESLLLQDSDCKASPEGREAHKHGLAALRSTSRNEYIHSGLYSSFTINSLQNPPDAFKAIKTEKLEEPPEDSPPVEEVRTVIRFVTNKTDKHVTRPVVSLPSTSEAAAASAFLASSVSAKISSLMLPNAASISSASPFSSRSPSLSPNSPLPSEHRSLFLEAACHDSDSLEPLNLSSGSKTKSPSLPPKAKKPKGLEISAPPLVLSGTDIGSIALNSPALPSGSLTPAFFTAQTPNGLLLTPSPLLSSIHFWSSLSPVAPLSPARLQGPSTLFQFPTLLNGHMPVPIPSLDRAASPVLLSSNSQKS
The procedure, abridged:
as §1

SPIB, sequence (Q01892 whole entry): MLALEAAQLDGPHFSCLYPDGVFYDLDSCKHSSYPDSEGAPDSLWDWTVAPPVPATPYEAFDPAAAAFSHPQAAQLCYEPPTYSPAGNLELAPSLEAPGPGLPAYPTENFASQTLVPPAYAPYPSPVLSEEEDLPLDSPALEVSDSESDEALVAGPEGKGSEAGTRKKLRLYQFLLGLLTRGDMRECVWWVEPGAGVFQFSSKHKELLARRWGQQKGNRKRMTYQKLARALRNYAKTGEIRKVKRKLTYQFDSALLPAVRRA

In the case of ATCTAA, the binding signal is 1.21 fold enrichment (6-mer frequency, TF over GST control) with FLI1; 1.24 fold enrichment (6-mer frequency, TF over GST control) with ELK1; 1.23 fold enrichment (6-mer frequency, TF over GST control) with GABPA; 1.17 fold enrichment (6-mer frequency, TF over GST control) with ERG; 1.23 fold enrichment (6-mer frequency, TF over GST control) with ELF1; 1.23 fold enrichment (6-mer frequency, TF over GST control) in the test with EHF. For the same sequence, the binding signal in the test with SPI1 is 1.13 fold enrichment (6-mer frequency, TF over GST control); with SPIB, 1.21 fold enrichment (6-mer frequency, TF over GST control); in the test with ELK3, 1.16 fold enrichment (6-mer frequency, TF over GST control).

Regarding AACACA, the binding signal with FLI1 was 1.32 fold enrichment (6-mer frequency, TF over GST control); with ELK1 it was 1.32 fold enrichment (6-mer frequency, TF over GST control); in the test with GABPA, 1.33 fold enrichment (6-mer frequency, TF over GST control); with ERG, 1.32 fold enrichment (6-mer frequency, TF over GST control); with ELF1, 1.39 fold enrichment (6-mer frequency, TF over GST control); with EHF, 1.38 fold enrichment (6-mer frequency, TF over GST control). For the same sequence, the binding signal with SPI1 is 1.27 fold enrichment (6-mer frequency, TF over GST control); with SPIB it was 1.35 fold enrichment (6-mer frequency, TF over GST control); with ELK3 it was 1.26 fold enrichment (6-mer frequency, TF over GST control).

TTTCAT: the binding signal with FLI1 is 1.11 fold enrichment (6-mer frequency, TF over GST control); in the test with ELK1, 1.09 fold enrichment (6-mer frequency, TF over GST control); with GABPA, 1.22 fold enrichment (6-mer frequency, TF over GST control); in the test with ERG, 1.15 fold enrichment (6-mer frequency, TF over GST control); in the test with ELF1, 1.18 fold enrichment (6-mer frequency, TF over GST control); with EHF, 1.17 fold enrichment (6-mer frequency, TF over GST control). Further, the binding signal with SPI1 is 1.14 fold enrichment (6-mer frequency, TF over GST control); with SPIB, 1.22 fold enrichment (6-mer frequency, TF over GST control); with ELK3 it was 1.15 fold enrichment (6-mer frequency, TF over GST control).

Take CTCTCA: the binding signal is 1.49 fold enrichment (6-mer frequency, TF over GST control) in the test with FLI1; 1.47 fold enrichment (6-mer frequency, TF over GST control) with ELK1; 1.52 fold enrichment (6-mer frequency, TF over GST control) in the test with GABPA; 1.36 fold enrichment (6-mer frequency, TF over GST control) with ERG; 1.38 fold enrichment (6-mer frequency, TF over GST control) with ELF1; 1.36 fold enrichment (6-mer frequency, TF over GST control) with EHF. Moreover, the binding signal is 1.38 fold enrichment (6-mer frequency, TF over GST control) in the test with SPI1; 1.44 fold enrichment (6-mer frequency, TF over GST control) with SPIB; 1.57 fold enrichment (6-mer frequency, TF over GST control) with ELK3.

Regarding TATACG, the binding signal with FLI1 was 1.32 fold enrichment (6-mer frequency, TF over GST control); with ELK1, 1.31 fold enrichment (6-mer frequency, TF over GST control); with GABPA, 1.3 fold enrichment (6-mer frequency, TF over GST control); with ERG it was 1.24 fold enrichment (6-mer frequency, TF over GST control); in the test with ELF1, 1.31 fold enrichment (6-mer frequency, TF over GST control); in the test with EHF, 1.2 fold enrichment (6-mer frequency, TF over GST control). Further, the binding signal with SPI1 was 1.2 fold enrichment (6-mer frequency, TF over GST control); with SPIB, 1.35 fold enrichment (6-mer frequency, TF over GST control); with ELK3 it was 1.22 fold enrichment (6-mer frequency, TF over GST control).

Take ATATAA: the binding signal with FLI1 was 1.15 fold enrichment (6-mer frequency, TF over GST control); with ELK1, 1.22 fold enrichment (6-mer frequency, TF over GST control); with GABPA, 1.2 fold enrichment (6-mer frequency, TF over GST control); in the test with ERG it was 1.15 fold enrichment (6-mer frequency, TF over GST control); with ELF1 it was 1.24 fold enrichment (6-mer frequency, TF over GST control); in the test with EHF, 1.21 fold enrichment (6-mer frequency, TF over GST control). The binding signal with SPI1 was 1.1 fold enrichment (6-mer frequency, TF over GST control); in the test with SPIB it was 1.22 fold enrichment (6-mer frequency, TF over GST control); with ELK3, 1.25 fold enrichment (6-mer frequency, TF over GST control).

As to TCCATG, the binding signal is 1.17 fold enrichment (6-mer frequency, TF over GST control) with FLI1; 1.18 fold enrichment (6-mer frequency, TF over GST control) in the test with ELK1; 1.1 fold enrichment (6-mer frequency, TF over GST control) with GABPA; 1.09 fold enrichment (6-mer frequency, TF over GST control) with ERG; 1.11 fold enrichment (6-mer frequency, TF over GST control) in the test with ELF1; 1.17 fold enrichment (6-mer frequency, TF over GST control) in the test with EHF. Further, the binding signal in the test with SPI1 is 1.1 fold enrichment (6-mer frequency, TF over GST control); in the test with SPIB it was 1.13 fold enrichment (6-mer frequency, TF over GST control); in the test with ELK3, 1.24 fold enrichment (6-mer frequency, TF over GST control).

For CTACGA, the binding signal in the test with FLI1 was 1.16 fold enrichment (6-mer frequency, TF over GST control); in the test with ELK1, 1.24 fold enrichment (6-mer frequency, TF over GST control); with GABPA, 1.29 fold enrichment (6-mer frequency, TF over GST control); with ERG, 1.2 fold enrichment (6-mer frequency, TF over GST control); in the test with ELF1, 1.27 fold enrichment (6-mer frequency, TF over GST control); in the test with EHF, 1.25 fold enrichment (6-mer frequency, TF over GST control). Moreover, the binding signal was 1.14 fold enrichment (6-mer frequency, TF over GST control) in the test with SPI1; 1.23 fold enrichment (6-mer frequency, TF over GST control) with SPIB; 1.33 fold enrichment (6-mer frequency, TF over GST control) with ELK3.

The values are drawn from paper PMC7862700, “An all-to-all approach to the identification of sequence-specific readers for epigenetic DNA modifications on cytosine”.
